# The full ranking holds about 33,000 sequences; the median of “e-score” is about -0.05, and the highest 2% start at about 0.38. For the sample, the highest values were picked, then their nearest neighbours and some sequences at random.
# Target: T1, SIX1-Q177R homeodomain (human, UniProt Q15475 108-198, Q177R)
# T1 sequence: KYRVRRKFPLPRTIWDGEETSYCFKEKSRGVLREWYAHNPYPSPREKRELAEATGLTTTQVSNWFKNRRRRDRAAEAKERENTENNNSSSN
# Assay: universal protein binding microarray; Universal all-10-mer PBM (8x60K, AMADID 030236), 300 nM GST-tagged protein, Alexa Fluor 488 anti-GST; buffer, salt, pH and temperature not stated (as in Berger); high values mean tight binding
# Conditions: protein: ivt; tags: N-terminal GST; dsDNA, one strand shown
# Method in brief: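 After in vitro transcription/translation, GST-tagged homeodomains were quantified against a recombinant GST standard curve by anti-GST western blot. They were then placed in duplicate at 300 nM final concentration on universal 'all 10-mer' protein binding microarrays of 8×60K format.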
row,Sequence,binding signal
1,CGTGTTAG,0.38 ± 0.00955 E-score
2,AGTGTTCA,0.343 ± 0.0114 E-score
3,GTGTGGGA,0.286 ± 0.0336 E-score
4,CGTGTGGA,0.159 ± 0.00165 E-score
5,ACCGCTAG,0.171 ± 0.0167 E-score
6,CACGAACG,0.207 ± 0.0299 E-score
7,ACCATCAG,0.181 ± 0.0146 E-score
8,ACACTGCT,0.339 ± 0.0327 E-score
9,CGACCTCA,0.168 ± 0.0123 E-score
10,TATATATA,0.181 ± 0.042 E-score
11,AAACGTGT,0.303 ± 0.054 E-score
12,CGTAACCC,0.225 ± 0.019 E-score
13,ACAACCCC,0.207 ± 0.03 E-score
14,ACGACACC,0.487 ± 0.00563 E-score
15,GAACCCCC,0.244 ± 0.0572 E-score
16,ACCCACGC,0.171 ± 0.00328 E-score
17,CACCAGTG,0.404 ± 0.0086 E-score
18,CCTGACAC,0.452 ± 0.00834 E-score
19,ACGCGTCC,0.174 ± 0.00808 E-score
20,ACCCTTAA,0.175 ± 0.0783 E-score
21,GCCCACCC,0.229 ± 0.0369 E-score
22,GATAATAC,0.1568 ± 0.000269 E-score
23,CTTTTACA,0.17 ± 0.0837 E-score
24,ACACGGGC,0.4237 ± 0.000962 E-score
25,AGGAACAC,0.394 ± 0.0134 E-score

row,Sequence,binding signal
1,AGACACCA,0.458 ± 0.0134 E-score
2,CTCACACC,0.393 ± 0.0106 E-score
3,CACCGGGA,0.176 ± 0.00643 E-score
4,CGCGGGTA,0.273 ± 0.00467 E-score
5,GCGGACAC,0.406 ± 0.0139 E-score
6,GCGTATCC,0.176 ± 0.00656 E-score
7,CCCCGCCG,0.241 ± 0.0442 E-score
8,CACGTTCA,0.158 ± 0.0324 E-score
9,TATCGACA,0.212 ± 0.0495 E-score
10,CAGCACCC,0.188 ± 0.00201 E-score
11,ACCCCGCT,0.209 ± 0.0248 E-score
12,CTTACACA,0.231 ± 0.0061 E-score
13,ATGGTACA,0.18 ± 0.0214 E-score
14,AGCACCCA,0.159 ± 0.0296 E-score
15,GGGATCCA,0.211 ± 0.0194 E-score
16,TTACACAA,0.223 ± 0.0118 E-score
17,AACACCCG,0.466 E-score
18,GCGTGTAA,0.441 ± 0.0209 E-score
19,GCACCCCC,0.311 ± 0.046 E-score
20,ATCCCCAC,0.211 ± 0.0453 E-score
21,ACACAGGT,0.252 ± 0.0297 E-score
22,AAAACACA,0.188 ± 0.0109 E-score
23,CAGCACCA,0.182 ± 0.0218 E-score
24,ACAACACT,0.35 ± 0.00607 E-score
25,CCCGGATA,0.164 ± 0.0511 E-score

row,Sequence,binding signal
1,GCCCCGCC,0.175 ± 0.055 E-score
2,ACCGCGGT,0.187 ± 0.0496 E-score
3,ACACGAGT,0.4013 ± 0.00247 E-score
4,CCTCCTAA,0.197 ± 0.00216 E-score
5,GCGGGTTA,0.21 ± 0.00486 E-score
6,CGTCACAC,0.288 ± 0.0273 E-score
7,GGGATCCC,0.31 ± 0.0322 E-score
8,GGCACCGA,0.175 ± 0.0275 E-score
9,CAGTCACA,0.1706 ± 0.000283 E-score
10,CACACGCA,0.32 ± 0.022 E-score
11,TACACATA,0.209 ± 0.0376 E-score
12,ACGCACCC,0.265 ± 0.0257 E-score
13,CAATAGTG,0.17 ± 0.0397 E-score
14,AGTGATCC,0.184 ± 0.018 E-score
15,CACGGCTG,0.201 ± 0.0155 E-score
16,CCGTGTCC,0.408 ± 0.0236 E-score
17,CGGAGTTA,0.253 ± 0.0116 E-score
18,CCACACCC,0.393 ± 0.0374 E-score
19,CGGGGATC,0.212 ± 0.00313 E-score
20,ACTAAAAC,0.168 ± 0.0313 E-score
21,CACCCTAA,0.3263 ± 0.00228 E-score
22,CCACGACA,0.27 ± 0.00989 E-score
23,GTGTGCGA,0.173 ± 0.0312 E-score
24,CACACGGA,0.253 ± 0.0652 E-score
25,CGGTGCGA,0.155 ± 0.0742 E-score

row,Sequence,binding signal
1,GTGTAATA,0.451 ± 0.00861 E-score
2,CCCGATCC,0.2392 ± 0.00171 E-score
3,GAGTCATA,0.184 ± 0.0258 E-score
4,AAAGTGTG,0.184 ± 0.0165 E-score
5,ACCCTTCC,0.161 ± 0.0416 E-score
6,CTCGGACA,0.171 ± 0.0363 E-score
7,ACCCAGCG,0.168 ± 0.00443 E-score
8,CACCGTCA,0.209 ± 0.0101 E-score
9,GGCGAACA,0.198 ± 0.0404 E-score
10,AAGGTGTC,0.4706 ± 0.00267 E-score
11,ACAGGGTG,0.222 ± 0.00416 E-score
12,CGTGTTGC,0.333 ± 0.0224 E-score
13,CACTCTGA,0.239 ± 0.0406 E-score
14,ACGGATAC,0.28 ± 0.00317 E-score
15,CCGGGGAA,0.18 ± 0.0043 E-score
16,CACTCACC,0.242 ± 0.0149 E-score
17,CCAATTTA,0.238 ± 0.0221 E-score
18,CCCAGGCG,0.167 ± 0.0378 E-score
19,CCATGACA,0.222 ± 0.0113 E-score
20,AGTCGGGG,0.158 ± 0.0158 E-score
21,CACTCACA,0.228 ± 0.0123 E-score
22,AGTGTCCA,0.348 ± 0.00804 E-score
23,ACACACTC,0.314 ± 0.0291 E-score
24,ACACCGCG,0.4808 ± 0.00187 E-score
25,GGTATCAA,0.325 ± 0.0148 E-score

row,Sequence,binding signal
1,ACAAACAC,0.379 ± 0.0204 E-score
2,CTACACCA,0.4741 ± 0.00151 E-score
3,ATTGATAC,0.196 ± 0.00402 E-score
4,CATACTCC,0.21183 ± 0.000205 E-score
5,CCCTTTGC,0.219 ± 0.0339 E-score
6,CGATCCAC,0.2384 ± 0.00175 E-score
7,CGGCTGAC,0.174 ± 0.0351 E-score
8,AGTACACC,0.4815 ± 0.00102 E-score
9,AACCCCGC,0.194 ± 0.0341 E-score
10,ACACCGGC,0.481 ± 0.00281 E-score
11,ACCCGGGA,0.192 ± 0.0367 E-score
12,CAGTGTAG,0.4232 ± 0.00358 E-score
13,ACCAAGAG,0.213 ± 0.0142 E-score
14,CACCTTTA,0.223 ± 0.0267 E-score
15,CGCAATAC,0.276 ± 0.0226 E-score
16,CGGGAACA,0.157 ± 0.0155 E-score
17,TACACCCA,0.4707 ± 0.00252 E-score
18,ACACACAA,0.244 ± 0.0667 E-score
19,CTTGTACA,0.154 ± 0.0493 E-score
20,CATTACAC,0.452 ± 0.0182 E-score
21,CCGGTGTA,0.4859 ± 0.00134 E-score
22,AACACCGT,0.4669 ± 0.00366 E-score
23,AACACAAC,0.176 ± 0.0727 E-score
24,AAAAGTGT,0.274 ± 0.0858 E-score
25,GGGTGCCA,0.2 ± 0.0639 E-score

row,Sequence,binding signal
1,CTCGACCC,0.182 ± 0.0618 E-score
2,GACCACAC,0.269 ± 0.0108 E-score
3,ATACCGCA,0.179 ± 0.00528 E-score
4,ACCCCAAT,0.266 ± 0.0184 E-score
5,AGGTGCTC,0.158 ± 0.0126 E-score
6,ACCCCAAA,0.205 ± 0.0372 E-score
7,AACCCACC,0.194 ± 0.0122 E-score
8,CACTTACC,0.224 ± 0.032 E-score
9,CACACCTG,0.389 ± 0.0159 E-score
10,ACTGCCCG,0.219 ± 0.00643 E-score
11,GAAAACAC,0.383 ± 0.0136 E-score
12,CACCCGCC,0.339 ± 0.0104 E-score
13,CACCGAAA,0.329 ± 0.00917 E-score
14,CGATACCC,0.411 ± 0.012 E-score
15,AAGACACA,0.174 ± 0.0361 E-score
16,CACCTAGG,0.225 ± 0.0248 E-score
17,AATAGTGT,0.355 ± 0.0289 E-score
18,TGCAGACA,0.167 ± 0.00968 E-score
19,CGGGCACA,0.1994 ± 0.000764 E-score
20,CCGGGTTC,0.22 ± 0.0235 E-score
21,ACACTTCG,0.327 ± 0.0333 E-score
22,GCGAACCC,0.174 ± 0.0509 E-score
23,ACCCGCCC,0.243 ± 0.0168 E-score
24,ACACGTTG,0.331 ± 0.0165 E-score
25,ATACACTG,0.392 ± 0.00512 E-score

row,Sequence,binding signal
1,GCACCACC,0.261 ± 0.00493 E-score
2,CACCCCAA,0.336 ± 0.0263 E-score
3,GGGTCGGA,0.227 ± 0.0525 E-score
4,ACGGAGTC,0.181 ± 0.0091 E-score
5,CACCCCTG,0.351 ± 0.0108 E-score
6,ACCCTAGA,0.176 ± 0.00214 E-score
7,CCCCGACG,0.162 ± 0.0371 E-score
8,CACCAACG,0.335 ± 0.0249 E-score
9,ATCCCGGG,0.209 ± 0.0458 E-score
10,GTGTCCGA,0.413 ± 0.0127 E-score
11,ACTTACGC,0.164 ± 0.00788 E-score
12,CCCCCACA,0.262 ± 0.0205 E-score
13,CGTATCAC,0.162 ± 0.023 E-score
14,CACTAAAC,0.195 ± 0.0243 E-score
15,CTCGGGTC,0.155 ± 0.0227 E-score
16,ACACTTGA,0.376 ± 0.0165 E-score
17,AACACACC,0.395 ± 0.0142 E-score
18,ACACGATA,0.3751 ± 0.00175 E-score
19,CCCCGAGC,0.198 ± 0.0241 E-score
20,CCAGTTTA,0.227 ± 0.00151 E-score
21,ACACTGGT,0.4256 ± 0.00135 E-score
22,CTCCCCTA,0.159 ± 0.0508 E-score

# From PMC10668032, “Altered binding affinity of SIX1-Q177R correlates with enhanced WNT5A and WNT pathway effector expression in Wilms tumor”
